# Source: PubChem BioAssay (National Center for Advancing Translational Sciences (NCATS))
# LmPK inhibitor: LmPK (Leishmania mexicana) enzyme inhibition | Potency, µM (highest dose often 57.5 µM), inactives show at the highest dose activity change, negative = inhibition, actives largely listed as inhibitors | AID 1721 | 290,000 compounds, 0.37% hits | purified LmPK, Kinase-Glo ATP luminescence, 1 h; note: potency is the fitted concentration of half-maximal effect; % is set by controls: 0 for no effect and ±100 for the full control effect
# Target sequence (Q27686 whole entry, looked up): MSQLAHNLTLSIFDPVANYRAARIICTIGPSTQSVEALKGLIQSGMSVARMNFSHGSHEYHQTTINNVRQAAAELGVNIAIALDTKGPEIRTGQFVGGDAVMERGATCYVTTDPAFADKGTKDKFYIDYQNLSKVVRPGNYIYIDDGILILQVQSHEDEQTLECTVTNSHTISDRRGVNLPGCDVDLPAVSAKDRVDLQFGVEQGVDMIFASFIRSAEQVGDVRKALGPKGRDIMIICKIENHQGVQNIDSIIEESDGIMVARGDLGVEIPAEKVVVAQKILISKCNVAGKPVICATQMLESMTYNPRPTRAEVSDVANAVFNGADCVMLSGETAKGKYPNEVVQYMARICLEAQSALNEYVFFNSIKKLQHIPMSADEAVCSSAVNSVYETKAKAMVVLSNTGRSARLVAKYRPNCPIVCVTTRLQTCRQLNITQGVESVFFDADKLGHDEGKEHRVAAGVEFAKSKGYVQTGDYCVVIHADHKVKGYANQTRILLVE
#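 qHTS format; LmPK 0.1 nM; substrates PEP 0.5 mM and ADP 0.1 mM. One-hour room-temperature incubation, then coupled luciferase luminescence; 0.5 nM enzyme wells mark activation.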
# CHX counter: counter-screen for Shiga toxin inhibitors: cycloheximide protein synthesis inhibition | AID 2314 | max response, % | cell reporter, cycloheximide protein synthesis inhibition counterscreen | 300,000 compounds, 12% hits; in the data active = max response mostly above about 13%, no sharp cut-off; inactive = mostly below about 14%; note: read at 38.3 µM for the half of the compounds with a filed dose; 0% is about no effect
# Shiga inhibitor: Shiga toxin inhibition | Vero cells, Shiga toxin protein synthesis inhibition reporter | inhibition, % at 38.7 µM | 290,000 compounds, 9.2% hits | AID 2315; in the data active = inhibition mostly above about 28%, no sharp cut-off; inactive = mostly below about 43%; note: 0% is about no effect
# Pf growth 48h: inhibits P. falciparum growth in the first generation, 48 h. Potency, µM (top dose mostly 28.7 µM), for the others: top-dose activity change, negative = inhibition, most hits filed as inhibitors. P. falciparum luciferase growth in erythrocytes, 48 h. 310,000 compounds, 5.9% hits; note: potency is the fitted concentration of half-maximal effect; % is set by controls: 0 for no effect and ±100 for the full control effect
#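 Read-out is firefly luciferase luminescence from an integrated reporter in P. falciparum, so falling signal marks reduced parasite growth. Infected erythrocytes were at 2% hematocrit and 0.1% parasitemia (final) in Albumax-supplemented RPMI 1640.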
# Pf growth 96h: P. falciparum growth inhibition at 96 hour, primary screen for plastid delayed-death inhibitors; AID 504834; 320,000 compounds, 6.9% hits; Potency, µM (top dose mostly 28.7 µM), for the others: top-dose activity change, negative = inhibition, actives largely listed as inhibitors; P. falciparum luciferase reporter growth, 96 h; note: potency is the fitted concentration of half-maximal effect; % is set by controls: 0 for no effect and ±100 for the full control effect
#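 Two parasite generations (96 h, 37 C, 5% CO2) of compound exposure in infected erythrocytes (0.05% parasitemia, 2% hematocrit). Luciferase-reporter P. falciparum; decreased luminescence indicates inhibited growth, aimed at apicoplast-acting delayed death.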
# Active calls of the source: *; i = inactive; ? = inconclusive; . = no result shown; [ ] = dose if it differs, or a comment. Only some compounds are listed: those with a hit (about 22% of all), similar ones and a draw of the others. Unless noted, calls come from the whole dose curve; as a rule, active = well fitted inhibition curve with a large enough effect; inconclusive = small, poorly fitted or top-dose-only effect, or another doubt; inactive = no such curve, though single readings can be large or run the other way.
SMILES,LmPK inhibitor,CHX counter,Shiga inhibitor,Pf growth 48h,Pf growth 96h
Cc1ccc(NC(=O)Nc2c(Cl)cccc2Cl)cn1,3%,5,23,-20%,6%
Cc1nc(SCC(=O)O)n[nH]1,-3%,-1,-4,7%,21%
Cc1ccc(OCc2cc(C(=O)N(C)Cc3cnc4ccccn34)no2)cc1C,-4%,20*,33,-25%,?
CS(=O)(=O)N1CCN(c2nc(-c3ccc(F)cc3)cs2)CC1,1%,-2,-4,33%,6%
O=C(NC(=S)Nc1ccc(N2CCOCC2)cc1)c1ccco1,-4%,32*,43*,132%,44%
CCSc1nnc(SCC(=O)NC2CCCCC2)s1,.,.,.,3%,17%
COC(=O)[C@@]1(Cc2ccccc2)[C@H]2c3cc(C(=O)N4CCCC4)n(Cc4ccsc4Br)c3C[C@H]2CN1C(=O)c1ccccc1,3%,-1,-6,?,3.3µM*
Clc1ccc(OCCCc2nc(-c3cccnc3)no2)c(Cl)c1,2%,14,-13,6%,9.3µM*
COc1cccc(CC(=O)OC(C)C(=O)Nc2ccc(N3CCOCC3)cc2)c1 (stereo not given),.,.,.,41%,48%
O=C(NC(Cc1cccc(F)c1)C(=O)O)C1CCCCC1 (stereo not given),.,.,.,21%,19%
CCOc1ccc(N(C(=O)c2snc(C(N)=O)c2N)C(C(=O)NCC2CCCO2)c2ccc(C)o2)cc1 (stereo not given),2%,18*,47*,?,?
CCN(CC)C(=O)CCn1nc(-c2ccc(C)cc2)c2ccccc2c1=O,7%,1,-3,7.4µM*,-2%
COCCN(C(=O)c1csnn1)C(C(=O)NC1CCCCC1)c1ccccc1F (stereo not given),2%,10,-4,-6%,-19%
Cc1cc(Cl)ccc1NC(=O)CN1CCN(C(=O)c2ccco2)CC1,-4%,-2,-8,10µM*,-7%
O=C(NC(=O)c1ccccc1)Nc1ccccc1,-14%,42*,51*,29%,151%
CCOC(=O)[C@H]1[C@H]2COc3ccc(Br)cc3[C@@H]2N2C(=O)c3ccc(Cl)cc3NC(=O)[C@@]12C,.,.,.,9.3µM*,?
CN(C)c1nc(N(C)C)n(Cc2c(Cl)cccc2Cl)n1,6%,-3,2,13%,?
NC(=O)C1CCN(c2nc(-c3ccccc3Cl)cs2)CC1,.,.,.,?,6%
COc1cccc(NC(=O)N2CCOCC2)c1,-4%,-5,-3,20%,7%
CC(C)Oc1ccc(OCCNC2CCCC2)cc1,-4%,19,74*,18%,.
CCn1nc(C)c(/C=N/NC(=O)c2c[nH]c3ccccc23)c1C,-2%,50*,40*,57%,17%
CCCc1nnc(NC(=O)c2nc(S(=O)(=O)Cc3cccc(C)c3)ncc2Cl)s1,0%,52*,68*,-6%,?
CCCc1nc2c(sc3nc4c(cc32)COC(C)(C)C4)c(=O)n1CCN(CC)CC,0%[11.5 µM],12,-9,-6%,12%
Cc1nn(-c2ccccc2)c(C)c1C(=O)OCC(=O)Nc1ccccc1,.,.,.,115%,100%
CCc1ccc(-n2c(SCC(=O)NC3CCS(=O)(=O)C3)nc3ccccc3c2=O)cc1 (stereo not given),.,.,.,-19%,?
SMILES,LmPK inhibitor,CHX counter,Shiga inhibitor,Pf growth 48h,Pf growth 96h
Cc1ccc(C)c(NC(=O)CCN2CCCCC2)c1,4%,0,.,-19%,30%
COc1ccc(N2CCN(C(=O)c3ccc(COc4ccc([N+](=O)[O-])cc4)o3)CC2)cc1,-8%,-2,-5,?,0%
COc1cccc(COc2ccc3c(C)cc(=O)oc3c2)c1,-6%,31*,79*,116%,244%
C(#Cc1ccccc1)Cn1nnc2ccccc21,3%,37*,49*,37%,40%
O=C(c1ncn[nH]1)N1CCN(c2nc(-c3ccccc3)cs2)CC1,2%,15*,49,71%,.
CC(C)(C)OC(=O)N1CCC(c2c(C(=O)N3CCN(C(=O)c4ccco4)CC3)cnn2-c2ccc(F)cc2)CC1,4%,-4,-10,?,42%
CC(NC(=O)c1ccccc1)C(=O)NNC(=O)c1ccccc1Cl (stereo not given),.,.,.,26%,7%
CC(C)(C)c1ccc2c(c1)OC(C(=O)N/N=C/c1ccc([N+](=O)[O-])o1)CO2 (stereo not given),2%,-2,-5,?,2.9µM*
CCCC(=O)Nc1ccc(NC(=S)NC(=O)c2ccccc2[N+](=O)[O-])cc1,1%,-1,-18,3%,?
O=C(N/N=C/c1ccsc1)c1ccccn1,-22%,28*,70*,458%,482%
CCOc1ccc(NC(=O)CN(C)C(=O)CCCc2nc3ccccc3c(=O)[nH]2)cc1OCC,.,.,.,-12%,20%
O=C1Nc2ccc(Cl)cc2C12Nc1ccccc1-c1nnc(SCc3ccccc3F)nc1O2 (stereo not given),-7%,28*,-48,12%,-14%
CCCOC(=O)c1ccc(Oc2cn[nH]c2-c2ccc(O)cc2O)cc1,4%,-1,7,?,13µM*
CC(C)Oc1ccc(C(=O)Nc2ccc3c(c2)n(C)c(=O)n3C)cc1,0%,23,47,212%,58%
O=C(/C=C/c1ccc(F)cc1)NC(=S)NC1CCCCC1,4%,5,-5,?,3.3µM*
Cc1cc(F)ccc1NCc1ccc([N+](=O)[O-])cc1,-4%,30*,71*,-15%,?
O=C(Cc1ccsc1)N1CCN(S(=O)(=O)c2ccccc2F)CC1,.,.,.,39%,-4%
CCOP(=O)(OCC)/C(=N/OC(=O)c1ccc(Cl)cc1Cl)C(N)=O,3%,-2,9,1%,13%
Oc1oc(-c2ccccc2)nc1C=Nc1ccccc1,-4%,46*,115*,12%,38%
CC(C)C(c1nnnn1C1CCCCC1)N1CCCc2ccccc21 (stereo not given),4%,-4,-2,9.3µM*,-29%
CCc1ccc(NS(=O)(=O)c2c(C(=O)N3CCCCCC3)c(C)n(C)c2C)cc1,7%,2,6,14%,7%
CC(CC(=O)Nc1ccc2c(c1)OCO2)c1ccccc1 (stereo not given),0%,15*,57,34%,115%
CCOc1ccc(C(c2c(NC(=O)c3ccccc3)sc(C)c2C)N2CCN(C)CC2)cc1 (stereo not given),-2%,16,31*,?,12µM*
Cn1c(=O)[nH]c(=O)c2c1nc(N1CCCCCC1)n2CCCSc1nc2ccccc2o1,2%,-3,-6,12µM*,19%
CC(=O)Nc1ccc(N2C(=O)c3ccc(S(=O)(=O)c4ccc(C(=O)O)cc4)cc3C2=O)cc1,-1%,-3,-14,12µM*,0%
O=c1cccc2n1Cc1cc3ccccc3nc1-2,-29%,39*,38*,181%,189%
